From the supplement of paper PMC7156485
Several values for one entry are separate records, joined by “and”; a condition that tells them apart may be missing. Equal entries are not always repeated. ± gives the standard deviation of the averaged measurements.

Legend:
Settings in all cases: concentration: 10 µM; 24 h
HCC1569 [1] = assay: cell number relative to DMSO (% of DMSO); higher = more cells (less growth inhibition / toxicity)
Outline: (§1)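 After 24 h at 37 °C with compounds at 10 µM, in triplicate, HCC1569 and TDF cells were fixed with 3.7% formaldehyde. Immunostaining used a rabbit anti-H1.0 antibody and an AlexaFluor 647 secondary, with DAPI, and six fields per well were imaged at ×10. H1.0 nuclear intensity or cell number is presented as percent of the plate control, from the median of replicates, with HCC1569 values smoothed for positional effects.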

TDF [2] = assay: as above
Outline: as §1

TDF [3] = assay: H1.0 immunofluorescence intensity relative to DMSO (% of DMSO); higher = stronger H1.0 induction, active = 120 or more
Outline: as §1

HCC1569 [4] = assay: H1.0 immunofluorescence intensity relative to DMSO (% of DMSO); higher = stronger H1.0 induction, active = 140 or more
Outline: as §1
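Wherever H1.0 immunofluorescence intensity relative to DMSO is given: TDF is a line of transformed human dermal fibroblasts of mesenchymal origin.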
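Wherever cell number relative to DMSO is given: TDF denotes transformed human dermal fibroblasts of mesenchymal origin.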

SMILES | cell number (HCC1569 [1]) | cell number (TDF [2]) | H1.0 immunofluorescence intensity (TDF [3]) | H1.0 immunofluorescence intensity (HCC1569 [4])
C=C1C(C)C2C(Cc3ccccc3)NC(=O)C23OC(=O)C=CC(O)CCCC(C)CC=CC3C1O (stereo unspecified) [Cytochalasin B] | 95.1 | 63.7 | 125 (active) | 110 (inactive)
NC(N)=Nc1ccc2[nH]c3c(c2c1)CC1(O)C2Cc4ccc(O)c5c4C1(CCN2CC1CC1)C3O5.O=C(O)C(F)(F)F.O=C(O)C(F)(F)F (stereo unspecified) [Guanidinyl-naltrindole di-trifluoroacetate] | 93.6 | 83.5 | 104 (inactive) | 115 (inactive)
C=CC12CN(C)C3C4COC(CC41)C1(C(=O)Nc4ccccc41)C32.Cl (stereo unspecified) | 102 | 111 | 101 (inactive) | 94.5 (inactive)
CCCCCCCCCCCCCCCC(=O)OCC(COP(=O)([O-])OCC[N+](C)(C)C)OC(C)=O (stereo unspecified) | 102 | 102 | 98.7 (inactive) | 101 (inactive)
CC(C)c1cc2c(c(O)c1O)C1(C(=O)O)CCCC(C)(C)C1CC2 (stereo unspecified) [Carnosic acid] | 96.8 | 99.9 | 95.3 (inactive) | 103 (inactive)
CCN1CC2(COC)CCC(OC)C34C5CC6C(OC)CC7(OCOC7(C(O)C23)C14)C5C6OC (stereo unspecified) [Delcorine] | 103 | 105 | 99 (inactive) | 94.3 (inactive)
O=C1CCCC2C3CCCN4CCCC(CN12)C34 (stereo unspecified) [Matrine] | 100 | 94.7 | 99.3 (inactive) | 94.6 (inactive)
CCCCCCCCC(=O)NCc1ccc(O)c(OC)c1 [N-Vanillylnonanamide] | 76.7 | 81.3 | 107 (inactive) | 160 (active)
CN(C)C(=O)C(CCN1CCC(O)(c2ccc(Cl)cc2)CC1)(c1ccccc1)c1ccccc1.Cl [Loperamide.HCl] | 102 | 98.6 | 97.6 (inactive) | 105 (inactive)
CC(O)=C(C#N)C(=O)Nc1cc(Br)ccc1Br | 100 and 108 | 99.5 and 103 | 99 (inactive) and 97.5 (inactive) | 111 (inactive) and 98.6 (inactive)
Cl.Cl.Cn1cnc(CCN)c1 [1-Methylhistamine dihydrochloride] | 98.1 | 110 | 86.4 (inactive) | 95.3 (inactive)
CCn1cnc2c(Nc3cccc(Cl)c3)nc(NC3CCCCC3N)nc21.Cl (stereo unspecified) | 53 | 21.5 | 132 (active) | 101 (inactive)
C1CCC(NC2CCCCC2)CC1 | 96.5 | 102 | 93.9 (inactive) | 100 (inactive)
Cl.Cl.NNCc1cccc(O)c1 [3-Hydroxybenzylhydrazine dihydrochloride] | 46.1 | 48.9 | 117 (inactive) | 104 (inactive)
CC(=O)c1c(O)c(C)c(O)c(Cc2c(O)c3c(c(C(=O)C=Cc4ccccc4)c2O)OC(C)(C)C=C3)c1O [Rottlerin] | 82.5 ± 13 | 77.9 ± 6.9 | 109 (inactive) | 104 (inactive)
COc1cc2c(c3oc4cccc(O)c4c(=O)c13)C1C=COC1O2 (stereo unspecified) [Sterigmatocystin] | 80.2 | 75.6 | 96.5 (inactive) | 92.2 (inactive)
Cl.c1ccc(C2CC2)c(OCC2=NCCN2)c1 [Cirazoline hydrochloride] | 102 | 109 | 90.7 (inactive) | 87.7 (inactive)
COC(C)C(O)(C(=O)OCC1=CCN2CCC(O)C12)C(C)C (stereo unspecified) [Heliotrine] | 99.8 | 105 | 91.4 (inactive) | 90.6 (inactive)
CC1(C(=O)O)C2CCC(O2)C1(C)C(=O)O (stereo unspecified) [Cantharidic Acid] | 19.6 | 13.6 | 239 (active) | 180 (active)
Cl.c1ccc2sc(C3(N4CCCCC4)CCCCC3)cc2c1 [BTCP hydrochloride] | 100 | 106 | 88.2 (inactive) | 96.6 (inactive)
CC(C)c1cccc(C(C)C)c1O [Propofol] | 99.2 ± 2.9 | 93.1 ± 16 | 93.7 (inactive) | 95.8 (inactive)
Cc1cc(C2CCCN2C)on1 (stereo unspecified) | 102 | 102 | 90.2 (inactive) | 88.1 (inactive)
O=[N+]([O-])c1cc(O)c(O)c([N+](=O)[O-])c1 [3,5-Dinitrocatechol] | 98.6 | 107 | 99.9 (inactive) | 97.9 (inactive)
Cl.Cl.Fc1ccc(C(OCCN2CCN(CCCc3ccccc3)CC2)c2ccc(F)cc2)cc1 | 81 | 69.8 | 96.7 (inactive) | 124 (inactive)
